Laboratory results taken from PubChem BioAssay (Tox21).
Records with an inconclusive call do not appear. The source made the active and inactive calls. Unless noted, calls follow the shape of the dose curve; as a rule, active = well fitted curve in the direction sought with a large enough effect in the repeat runs; inconclusive = weak or mixed curves; inactive = no such curve, though single readings can be large; an effect the other way counts as inactive or inconclusive.

How the values were obtained:
[1] = A CellTox Green Cytotoxicity Assay to monitor cytotoxicity in HEK293 cells - 32 hour (AID 1224881); also: nearly all actives have a fitted effect of over 40% in size
In short: (§1)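 Tox21 screen in HEK293: membrane-impermeant cyanine dye fluoresces on binding dead-cell DNA; compound pinned 5 h post-seeding, plates held at 37 C, signal read repeatedly through 40 h.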

[2] = A CellTox Green Cytotoxicity Assay to monitor cytotoxicity in HepG2 cells - 0 hour (AID 1224882); also: nearly all actives have a fitted effect of over 35% in size
In short: (§2)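 Measurements at 0, 8, 16, 24, 32 and 40 h of treatment captured CellTox Green fluorescence in HepG2 cells that had been co-plated with reagent and preincubated 5 h at 37 C/5% CO2.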

[3] = A CellTox Green Cytotoxicity Assay to monitor cytotoxicity in HEK293 cells - 8 hour (AID 1224884); also: nearly all actives have a fitted effect of over 35% in size
In short: as §1

[4] = qHTS RealTime-Glo MT Cell Viability Assay in HepG2 cells - 16 hour (AID 1224885); also: nearly all actives have a fitted effect of over 50% in size
In short: (§3)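 Viability was tracked continuously by NanoLuc luminescence from prosubstrate reduced by living HepG2 cells, at successive time points over 40 h of compound exposure. Cells with reagent were preincubated 5 h at 37 °C before compound addition.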

[5] = qHTS RealTime-Glo MT Cell Viability Assay in HEK293 cells - 24 hour (AID 1224886); also: top concentration of the series differs between compounds; nearly all actives have a fitted effect of over 50% in size
In short: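 Viability tracked continuously by luminescence as live cells reduce a prosubstrate for NanoLuc; HEK293 cells preincubated 5 h, compound-treated at 37 C, and read at 0, 8, 16, 24, 32 and 40 h.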

[6] = qHTS RealTime-Glo MT Cell Viability Assay in HEK293 cells - 8 hour (AID 1224887); also: top concentration of the series differs between compounds; nearly all actives have a fitted effect of over 50% in size
In short: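 HEK293 + NanoLuc + prosubstrate, 600 cells/well; 5 h, 37 C/5% CO2; compound 23 nL in DMSO by pintool; 37 C; luminescence read at 0, 8, 16, 24, 32 and 40 h time points.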

[7] = A CellTox Green Cytotoxicity Assay to monitor cytotoxicity in HEK293 cells - 16 hour (AID 1224888); also: nearly all actives have a fitted effect of over 35% in size
In short: as §1

[8] = qHTS RealTime-Glo MT Cell Viability Assay in HepG2 cells - 0 hour (AID 1224889); also: nearly all actives have a fitted effect of over 50% in size
In short: as §3

[9] = A CellTox Green Cytotoxicity Assay to monitor cytotoxicity in HepG2 cells - 8 hour (AID 1224890); also: nearly all actives have a fitted effect of over 45% in size
In short: as §2

[10] = qHTS assay to identify small molecule antagonists of the estrogen receptor alpha (ER-alpha) signaling pathway using the BG1 cell line in the presence of 0.1 nM 17-beta-estradiol - cell viability counter screen (AID 1259241); also: nearly all actives have a fitted effect of over 40% in size
In short: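 Live-cell protease activity (CellTiter-Fluor fluorescence, 30 min) was read in the same wells after VM7Luc4E2 cells had been exposed to compounds with 0.1 nM 17beta-estradiol for 22 hr at 37C.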

[11] = qHTS assay to identify small molecule antagonists of the androgen receptor (AR) signaling pathway using the MDA cell line in the presence of 0.5 nM R1881 - cell viability counter screen (AID 1259242); also: nearly all actives have a fitted effect of over 45% in size
In short: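 Concentration-response screen of compounds for toxicity in MDA-kb2 reporter cells: 16 hr at 37C with 0.5 nM R1881, endpoint live-cell protease fluorescence measured in the reporter wells.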

[12] = qHTS assay to identify small molecule HDAC inhibitors (AID 1259364);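 also: wild-type HCT-116 cells with endogenous class I/II HDAC activity; top concentration of the series differs between compounds; nearly all actives have a fitted effect of over 45% in size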
In short: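 Screening used wild-type human colon HCT-116 cells incubated overnight, dosed with compounds for 2 hours, and assayed with a homogeneous luminogenic HDAC I/II reagent for 30 minutes at room temperature.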

[13] = qHTS assay to identify small molecule HDAC inhibitors - cell viability counter screen (AID 1259365)
In short: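 HCT-116 (wild type), 1,500 cells/well, overnight 37C/5% CO2; compound in DMSO 2hr; CellTiter-Glo 30min RT; luminescence read.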

[14] = qHTS assay to identify small molecule agonists of the sonic hedgehog signaling (Shh) pathway - cell viability counter screen (AID 1259366); also: nearly all actives have a fitted effect of over 50% in size
In short: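 CellTiter-Fluor fluorescence read-out, 1 hr at 37C, added after 23hr compound exposure. Cells: 3T3 Gli1-Luc, an NIH/3T3 clone with stably integrated Gli1-Luc reporter, plated 4hr before compound.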

[15] = qHTS assay to identify small molecule antagonists of the sonic hedgehog signaling (Shh) pathway - cell viability counter screen (AID 1259367); also: nearly all actives have a fitted effect of over 55% in size
In short: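 Fluorescence read-out (CellTiter-Fluor, 1 hr at 37C) taken after 23 hr compound treatment of 3T3 Gli1-Luc cells stimulated with conditioned medium. Cells were seeded at 2,000 per well and pre-incubated 4 hr.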

[16] = qHTS assay to identify small molecule agonists of the sonic hedgehog signaling (Shh) pathway (AID 1259368; calls by dose curve;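 also: NIH/3T3-derived 3T3Gli1-Luc cells carrying a stable Gli1-driven firefly luciferase reporter; series mostly up to about 92 µM; nearly all actives have a fitted effect of over 15% in size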)
In short: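 Hedgehog pathway agonism scored by increased firefly luciferase luminescence in 3T3Gli1-Luc cells treated 24 hr at 37 C; detection used a 30 min room-temperature reagent incubation.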

[17] = molecular target: Androgen receptor (Homo sapiens) (UniProt P10275); experiment: qHTS assay to identify small molecule antagonists of the androgen receptor (AR) signaling pathway using the MDA cell line in the presence of 0.5 nM R1881 (AID 1259243); also: nearly all actives have a fitted effect of over 50% in size
In short: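 With R1881 held at 0.5 nM (final), compound effects on MMTV-luciferase expression in MDA-kb2 cells were scored by luminescence after a 16 hr, 37C incubation.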

[18] = molecular target: Estrogen receptor (Homo sapiens) (UniProt P03372); experiment: qHTS assay to identify small molecule antagonists of the estrogen receptor alpha (ER-alpha) signaling pathway using the BG1 cell line in the presence of 0.1 nM 17-beta-estradiol (AID 1259244); also: nearly all actives have a fitted effect of over 50% in size
In short: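 Compounds were tested against 0.1 nM (final) 17beta-estradiol in VM7Luc4E2 cells, which express full-length ER-alpha and an ERE-luciferase reporter; luminescence was recorded following 22 h exposure.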

[19] = qHTS assay to identify small molecule phospholipidosis (PLD) inducers (AID 1259344; active = well fitted curve in the direction sought with a large enough effect; an effect the other way counts as inactive or inconclusive)
In short: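 Read-out is LipidTOX Red fluorescence (ex 595/em 615) imaged in HepG2 cells after 24 h compound exposure at 37 C, with Hoechst nuclear counterstain (ex 352/em 461) allowing per-cell normalisation.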

[20] = A CellTox Green Cytotoxicity Assay to monitor cytotoxicity in HepG2 cells - 32 hour (AID 1224883); also: nearly all actives have a fitted effect of over 50% in size
In short: as §2

Measured: Potency

Chain of Estrogen receptor (Homo sapiens) (P03372 whole entry, looked up): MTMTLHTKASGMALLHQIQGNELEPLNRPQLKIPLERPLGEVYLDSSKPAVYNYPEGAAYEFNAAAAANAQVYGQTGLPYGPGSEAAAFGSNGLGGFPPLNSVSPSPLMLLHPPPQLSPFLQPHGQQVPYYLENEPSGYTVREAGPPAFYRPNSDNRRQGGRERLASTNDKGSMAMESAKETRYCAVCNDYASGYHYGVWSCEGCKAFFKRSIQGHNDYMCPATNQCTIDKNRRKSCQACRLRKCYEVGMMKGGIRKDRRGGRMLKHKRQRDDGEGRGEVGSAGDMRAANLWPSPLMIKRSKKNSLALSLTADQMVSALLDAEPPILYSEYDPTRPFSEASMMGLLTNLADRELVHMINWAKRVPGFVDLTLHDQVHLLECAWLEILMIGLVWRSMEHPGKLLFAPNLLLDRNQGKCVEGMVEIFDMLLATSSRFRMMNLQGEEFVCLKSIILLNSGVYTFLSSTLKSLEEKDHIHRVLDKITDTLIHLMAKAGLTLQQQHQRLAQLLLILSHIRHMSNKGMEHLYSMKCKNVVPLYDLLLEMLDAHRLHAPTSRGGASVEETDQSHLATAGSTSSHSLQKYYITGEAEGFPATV
Chain of Androgen receptor (Homo sapiens) (P10275 whole entry, looked up): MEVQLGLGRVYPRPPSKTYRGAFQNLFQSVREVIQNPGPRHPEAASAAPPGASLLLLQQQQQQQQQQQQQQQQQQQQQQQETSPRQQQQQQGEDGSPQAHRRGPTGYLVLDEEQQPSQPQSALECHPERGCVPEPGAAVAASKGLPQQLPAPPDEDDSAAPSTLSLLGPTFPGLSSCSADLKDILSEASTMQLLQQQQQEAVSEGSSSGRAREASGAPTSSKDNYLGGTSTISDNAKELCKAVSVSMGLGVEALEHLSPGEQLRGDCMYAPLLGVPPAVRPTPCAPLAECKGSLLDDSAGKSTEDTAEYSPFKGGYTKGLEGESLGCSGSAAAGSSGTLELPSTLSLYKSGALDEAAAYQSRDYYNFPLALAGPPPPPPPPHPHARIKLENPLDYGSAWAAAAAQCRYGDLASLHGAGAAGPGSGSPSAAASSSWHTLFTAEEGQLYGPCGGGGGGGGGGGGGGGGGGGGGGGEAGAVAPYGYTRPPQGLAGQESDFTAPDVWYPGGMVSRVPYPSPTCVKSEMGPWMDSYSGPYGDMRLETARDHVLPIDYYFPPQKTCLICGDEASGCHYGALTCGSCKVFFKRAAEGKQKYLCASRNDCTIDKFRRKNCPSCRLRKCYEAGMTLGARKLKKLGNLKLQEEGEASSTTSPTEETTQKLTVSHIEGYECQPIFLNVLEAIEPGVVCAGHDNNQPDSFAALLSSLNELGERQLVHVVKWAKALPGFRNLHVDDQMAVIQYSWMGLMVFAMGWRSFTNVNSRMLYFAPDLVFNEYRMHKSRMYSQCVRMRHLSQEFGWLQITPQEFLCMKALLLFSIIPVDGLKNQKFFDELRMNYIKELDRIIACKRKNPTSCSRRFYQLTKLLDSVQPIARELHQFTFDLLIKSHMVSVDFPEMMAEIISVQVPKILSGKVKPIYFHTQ

NO
inactive: [1] | [2] | [3] | [4] | [5] | [6] | [7] | [8] | [9] | [10] | [11] | [12] | [13] | [14] | [15] | [16]

COc1cc2c(cc1OC)-c1cc3ccc(OC)c(OC)c3c[n+]1CC2
inactive: [1] | [2] | [3] | [4] | [6] | [7] | [8] | [9] | [12] | [13] | [14] | [15] | [16]

O=Cc1cccc(Br)c1
inactive: [1] | [2] | [3] | [4] | [5] | [6] | [7] | [8] | [9] | [11] | [12] | [13] | [14] | [15] | [16]

Cc1ccc(C(=O)c2ccc(CC(=O)O)n2C)cc1
inactive: [1] | [3] | [5] | [6] | [7] | [8] | [10] | [11] | [17] | [18] | [19] | [13] | [14] | [15] | [16]

Cc1ccc(C(=O)c2ccccc2)cc1
inactive: [1] | [2] | [3] | [4] | [5] | [6] | [7] | [9] | [10] | [11] | [18] | [13] | [14] | [15] | [16]

c1ccc(Cc2ccccc2)cc1
inactive: [2] | [20] | [3] | [4] | [5] | [6] | [7] | [8] | [9] | [10] | [11] | [18] | [12] | [13] | [14] | [15] | [16]

CC(=O)NC(=O)c1ccccc1O
inactive: [1] | [2] | [3] | [5] | [6] | [7] | [8] | [9] | [10] | [11] | [18] | [12] | [13] | [14] | [15] | [16]

CC(=O)C1CCCCC1=O (stereo not drawn)
inactive: [1] | [2] | [3] | [5] | [6] | [7] | [8] | [9] | [10] | [11] | [18] | [12] | [13] | [14] | [16]

CC(=O)c1ccc2ccccc2c1
inactive: [1] | [2] | [3] | [4] | [5] | [6] | [7] | [8] | [10] | [11] | [18] | [12] | [13] | [14] | [15] | [16]
